We go through 10 compounds from PubChem BioAssay.

Assay [1] has as its target Photoreceptor-specific nuclear receptor (Homo sapiens) (UniProt Q9Y5X4). Nature of the assay: retest of NR2E3-NCOR disrupting agonists – cell-based, luminescence, CHO-S two-hybrid, confirmation (AID 624378;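 active means average inhibition above a cutoff equal to the mean inhibition of all tested compounds plus one SD, cut at about 70% in these data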;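 further: 0% = DMSO in NR2E3 cells and 100% = DMSO in cells lacking NR2E3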). The settings on record: CHO-S mammalian two-hybrid NR2E3-NCOR, luciferase luminescence; at 3.98 µM; active compounds read high.
The nature of assay [2]: nonselective effects on VP16 transactivation – cell-based, luminescence, CHO-S, high throughput, counter-screen for NR2E3 agonist project, confirmation (AID 624379).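 Further: 0% = DMSO with VP16-transfected cells and 100% = DMSO with cells lacking VP16; higher means less reporter light so more repression of VP16 activity.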 Conditions: CHO-S GAL4-VP16 luciferase reporter, at 3.98 µM, active compounds read high.
A short description of assay [3]: StAR promoter reporter inhibitors, counter-screen for LRH-1 inverse agonist project, cell-based, luminescence, high throughput (AID 651611; in the data active means inhibition above about 28%). Conditions: StAR promoter luciferase reporter counterscreen, at 3.6 µM, active compounds read high. (In general: Counterscreens check selectivity or assay interference.)
Assay [4] has as its target Nuclear receptor subfamily 5 group A member 2 (Homo sapiens) (UniProt O00482). Nature of the assay: NR5A2 activity suppression in reporter cells – cell-based, luminescence, confirmation (AID 651613; in the data active means inhibition above about 42%;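 further: HEK293T cells co-transfected with LRH-1 and StAR promoter luciferase reporter; 0% = vehicle wells and 100% = parental cells lacking receptor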). The settings on record: cell-based LRH-1 luciferase reporter, inverse agonism; at 3.6 µM; active compounds read high.
For assay [5], the target named is Steroidogenic factor 1 (Homo sapiens) (UniProt Q13285). Nature of the assay: inverse agonism at SF1 nuclear receptor – cell-based, luminescence, high throughput, counter-screen for LRH-1 inverse agonist project (AID 651614; in the data active means inhibition above about 44%;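 further: cells cotransfected with StAR promoter reporter and SF1 expression vector; 0% = vehicle on cells with receptor and 100% = vehicle on cells lacking receptor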). Conditions: cell-based SF1 luciferase reporter, at 3.6 µM, active compounds read high.
Assay [6] is described as follows: compounds suppressing VP16-driven luciferase signal – cell-based, luminescence, high throughput, counter-screen for LRH-1 inverse agonist project (AID 651615; in the data active means inhibition above about 33%). Conditions: Gal4-VP16 luciferase reporter cells, at 3.6 µM, active compounds read high.
Assay [7] is described as follows: VP16-driven transactivation reporter suppression – cell-based, luminescence, HEK293, counter-screen for COUP-TFII antagonist project (AID 687007; in the data active means inhibition above about 13%). Conditions: HEK293 Gal4-VP16 luciferase reporter, at 8.5 µM, active compounds read high.
The target in assay [8] is COUP transcription factor 2 (Homo sapiens) (UniProt P24468). The experiment in a line: retest of COUP-TFII reporter suppressors – cell-based, luciferase reporter, HEK293, triplicate, confirmation (AID 687008;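 active means mean inhibition over three repeats above a set limit taken from the earlier primary screen, cut at about 38% in these data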;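 further: 100% = cells given the luciferase reporter alone without the COUP-TF2 vector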). The settings on record: HEK293 NGFI-A luciferase reporter, luminescence; at 8.5 µM; active compounds read high. A general note: In a reporter assay the amount or activity of a reporter protein is the signal.

The test system of assay [9] is transactivating tegument protein VP16 (Human herpesvirus 1). The experiment in a line: compounds suppressing VP16-driven luciferase signal – cell-based, luminescence, single concentration, counter-screen for SRC2 inhibitor project (AID 652007; in the data active means inhibition above about 36%). Conditions: cell-based VP16 transactivation luciferase reporter, at 8.9 µM, active compounds read high.
Assay [10] deals with Nuclear receptor coactivator 2 (Homo sapiens) (UniProt Q15596). Nature of the assay: inhibition of GAL4-SRC2 driven luciferase expression – cell-based, luminescence, HEK293, triplicate, confirmation (AID 652008;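 active means mean inhibition above 46.5%, the solvent-only control mean plus 3 SD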;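 further: 0% = DMSO-treated cells and 100% = Gossypol at 36 µM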). The settings on record: HEK293 GAL4-SRC2 luciferase reporter, at 8.9 µM, active compounds read high.

Unmarked numbers belong to inactive results. The list shows a part of the results. Activity calls are given as the source filed them.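 How the source made its calls, unless noted: active means mean inhibition above a cutoff equal to the average over all tested compounds plus one standard deviation (cut at about 70% in these data); inactive means the rest.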

Photoreceptor-specific nuclear receptor (Homo sapiens), sequence (Q9Y5X4 whole entry, looked up): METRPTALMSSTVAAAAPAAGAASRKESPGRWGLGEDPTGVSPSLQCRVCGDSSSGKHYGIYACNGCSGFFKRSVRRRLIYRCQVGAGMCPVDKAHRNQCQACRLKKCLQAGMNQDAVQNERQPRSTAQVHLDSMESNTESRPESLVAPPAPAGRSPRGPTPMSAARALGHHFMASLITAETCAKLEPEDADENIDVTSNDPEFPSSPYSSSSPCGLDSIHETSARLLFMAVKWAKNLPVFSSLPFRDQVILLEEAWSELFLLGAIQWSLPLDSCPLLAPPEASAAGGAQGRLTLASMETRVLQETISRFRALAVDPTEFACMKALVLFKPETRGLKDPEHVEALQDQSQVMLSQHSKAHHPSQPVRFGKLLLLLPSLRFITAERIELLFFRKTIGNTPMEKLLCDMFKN
COUP transcription factor 2 (Homo sapiens), sequence (P24468 whole entry, looked up): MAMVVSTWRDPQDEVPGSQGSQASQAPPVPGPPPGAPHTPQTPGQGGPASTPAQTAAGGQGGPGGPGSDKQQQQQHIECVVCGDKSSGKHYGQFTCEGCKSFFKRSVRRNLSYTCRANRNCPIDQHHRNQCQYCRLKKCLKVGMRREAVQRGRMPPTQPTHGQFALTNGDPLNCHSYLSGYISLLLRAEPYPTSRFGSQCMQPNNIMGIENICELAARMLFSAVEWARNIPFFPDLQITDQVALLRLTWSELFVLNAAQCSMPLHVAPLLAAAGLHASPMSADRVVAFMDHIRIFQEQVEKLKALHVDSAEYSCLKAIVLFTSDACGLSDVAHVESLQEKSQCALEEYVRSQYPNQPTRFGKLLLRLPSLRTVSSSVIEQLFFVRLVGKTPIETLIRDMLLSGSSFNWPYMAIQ
Nuclear receptor coactivator 2 (Homo sapiens), sequence (Q15596 whole entry, looked up, the tested form may be a part): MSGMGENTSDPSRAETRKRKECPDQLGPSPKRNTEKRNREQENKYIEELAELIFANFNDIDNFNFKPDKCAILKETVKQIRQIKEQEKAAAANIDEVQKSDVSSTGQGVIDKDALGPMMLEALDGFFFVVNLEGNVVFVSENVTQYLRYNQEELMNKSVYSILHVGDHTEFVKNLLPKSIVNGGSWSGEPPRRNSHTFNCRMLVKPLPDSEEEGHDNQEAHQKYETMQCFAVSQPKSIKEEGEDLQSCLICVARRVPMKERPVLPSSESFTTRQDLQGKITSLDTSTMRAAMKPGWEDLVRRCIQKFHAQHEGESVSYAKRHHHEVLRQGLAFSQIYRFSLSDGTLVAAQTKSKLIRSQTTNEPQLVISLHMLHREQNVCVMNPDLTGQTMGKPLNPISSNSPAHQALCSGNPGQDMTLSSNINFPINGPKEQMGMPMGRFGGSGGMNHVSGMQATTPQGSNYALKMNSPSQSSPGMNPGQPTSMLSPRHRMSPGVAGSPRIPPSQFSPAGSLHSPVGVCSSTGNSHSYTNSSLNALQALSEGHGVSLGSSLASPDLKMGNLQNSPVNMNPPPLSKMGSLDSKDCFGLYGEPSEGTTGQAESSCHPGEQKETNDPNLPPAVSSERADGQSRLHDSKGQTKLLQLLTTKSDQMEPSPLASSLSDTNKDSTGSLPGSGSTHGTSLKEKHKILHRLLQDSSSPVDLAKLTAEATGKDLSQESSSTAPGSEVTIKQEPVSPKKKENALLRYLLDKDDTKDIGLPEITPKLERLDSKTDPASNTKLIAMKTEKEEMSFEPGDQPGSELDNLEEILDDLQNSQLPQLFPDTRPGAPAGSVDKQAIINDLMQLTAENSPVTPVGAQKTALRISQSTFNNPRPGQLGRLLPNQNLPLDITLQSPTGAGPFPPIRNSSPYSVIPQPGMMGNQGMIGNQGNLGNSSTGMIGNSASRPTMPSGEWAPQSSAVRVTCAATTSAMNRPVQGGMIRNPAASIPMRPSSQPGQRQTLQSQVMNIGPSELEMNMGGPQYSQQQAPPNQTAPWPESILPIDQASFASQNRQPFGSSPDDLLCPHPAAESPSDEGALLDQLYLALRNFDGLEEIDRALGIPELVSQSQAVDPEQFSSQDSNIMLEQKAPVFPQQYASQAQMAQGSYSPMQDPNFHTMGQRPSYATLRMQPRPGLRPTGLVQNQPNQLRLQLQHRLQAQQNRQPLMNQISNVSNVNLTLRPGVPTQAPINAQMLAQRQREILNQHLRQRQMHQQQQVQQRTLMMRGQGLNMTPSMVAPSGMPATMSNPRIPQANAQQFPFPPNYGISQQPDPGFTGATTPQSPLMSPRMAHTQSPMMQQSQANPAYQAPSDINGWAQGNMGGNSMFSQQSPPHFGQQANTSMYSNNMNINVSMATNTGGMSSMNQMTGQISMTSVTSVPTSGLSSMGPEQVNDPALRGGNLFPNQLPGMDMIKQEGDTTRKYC
Nuclear receptor subfamily 5 group A member 2 (Homo sapiens), sequence (O00482 whole entry, looked up): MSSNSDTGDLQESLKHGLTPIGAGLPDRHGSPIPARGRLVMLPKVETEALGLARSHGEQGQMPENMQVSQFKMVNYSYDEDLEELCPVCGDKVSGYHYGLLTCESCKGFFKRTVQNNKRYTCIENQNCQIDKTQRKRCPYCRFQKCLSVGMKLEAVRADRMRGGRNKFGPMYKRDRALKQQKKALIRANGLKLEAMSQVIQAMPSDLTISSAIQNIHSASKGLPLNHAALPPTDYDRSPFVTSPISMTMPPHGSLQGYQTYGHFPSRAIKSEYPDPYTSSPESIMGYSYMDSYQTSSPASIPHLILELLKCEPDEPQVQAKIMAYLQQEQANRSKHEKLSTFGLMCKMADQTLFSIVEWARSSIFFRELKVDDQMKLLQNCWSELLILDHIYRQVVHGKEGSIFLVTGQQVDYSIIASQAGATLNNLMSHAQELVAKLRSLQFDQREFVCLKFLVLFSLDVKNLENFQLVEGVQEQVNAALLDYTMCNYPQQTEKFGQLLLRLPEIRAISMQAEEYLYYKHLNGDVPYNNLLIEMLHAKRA
Steroidogenic factor 1 (Homo sapiens), sequence (Q13285 whole entry, looked up, the tested form may be a part): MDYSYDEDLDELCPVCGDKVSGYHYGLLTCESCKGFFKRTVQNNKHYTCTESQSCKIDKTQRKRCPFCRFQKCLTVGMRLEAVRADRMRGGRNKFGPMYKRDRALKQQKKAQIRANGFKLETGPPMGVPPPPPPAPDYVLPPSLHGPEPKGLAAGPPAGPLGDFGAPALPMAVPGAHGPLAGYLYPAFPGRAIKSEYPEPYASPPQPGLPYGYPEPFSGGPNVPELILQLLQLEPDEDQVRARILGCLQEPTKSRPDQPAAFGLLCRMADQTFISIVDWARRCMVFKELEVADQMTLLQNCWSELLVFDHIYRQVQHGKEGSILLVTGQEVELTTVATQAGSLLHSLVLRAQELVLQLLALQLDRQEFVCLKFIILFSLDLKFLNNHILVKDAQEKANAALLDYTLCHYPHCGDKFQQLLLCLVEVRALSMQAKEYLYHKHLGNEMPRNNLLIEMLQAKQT

With `O=C(Nc1nnc(-c2ccccc2)o1)c1cc(-c2cccs2)nc2ccccc12`, the inhibition (in general, the relative decrease from the control value, in per cent) in assay [1] was 98.3% (active); in assay [2], 12.6%.

Turning to `COc1ccc(CNc2ncnc3ccccc23)cc1`, the inhibition in assay [1] was 82.4% (active); in [2] it was 75.7% (active); in assay [3], 11.2%; in assay [4], 63.6% (active); in assay [5] it was 55.6% (active); in [6], 62.8% (active). Also, the inhibition in [7] is 0.55%; in assay [8] it was 47.6% (active).

Turning to `Cc1nc(-c2ccc(F)cc2)c(CC(=O)Nc2cc(S(=O)(=O)N3CCCCC3)ccc2C)s1`, the inhibition in [1] was 56.8%; in assay [2], -7.22%.

For the compound `Cc1ccc(OCC(=O)c2cc(C)n(Cc3ccco3)c2C)c([N+](=O)[O-])n1`, the inhibition in assay [1] was 67.8%; in assay [2], 52.5%; in assay [9], 23.6%; in assay [10] it was 37.4%.

As for `CCn1c(CNC(=O)c2cc(OC)c(OC)c(OC)c2)cc2cc(C)ccc21`, the inhibition in [1] was 85.2% (active); in [2], 71% (active); in assay [7], 4.19%; in assay [8], 15.9%.

In the case of `CN(Cc1cn(Cc2ccc(C(F)(F)F)cc2)nn1)C1CN(Cc2cn(Cc3ccc(C(F)(F)F)cc3)nn2)S(=O)(=O)C1` (centres undefined), the inhibition in assay [1] is 86.8% (active); in assay [2], 63.3%.

As to `CCCCCc1c(-c2ccc(OC)c(OC)c2)ncn1CCc1ccccc1OC`, the inhibition is 73.5% (active) in assay [1], 35.4% in assay [2], 4.25% in assay [7] and 25.6% in [8].

Take `COc1ccc(C(=O)NC2CCCc3c2cnn3-c2cccc(C)c2C)c(OC)n1` (centres undefined): the inhibition is 89.6% (active) in assay [1], 74.1% (active) in assay [2], -6.55% in assay [9] and 19.8% in [10].

On to `CSc1ncccc1C(=O)Nc1nc2ccc(F)cc2s1`, for which the values for the inhibition in [1] and in assay [2] were 68.5% and 25.2%, respectively.

With `Cc1cccc(NC(=O)c2ccc(COc3ccccc3[N+](=O)[O-])o2)n1`, the inhibition was 10% in assay [1] and 26.1% in [2].
